Screens deposited in PubChem BioAssay by National Center for Advancing Translational Sciences (NCATS).
Rows were chosen to be rich in hits. Some 10% of all compounds tested hit in one or more screens of this group.
JMJD2A Tudor: qHTS Assay for Inhibitors of JMJD2A-Tudor Domain; actives 4.4% (n = 390,000); Potency, µM (doses to about 114 µM), without a hit: top-dose activity change, negative = inhibition, hits mostly inhibitors; AlphaScreen JMJD2A-Tudor / H3K4me3 peptide binding; AID 504339, 2011; Lysine-specific demethylase 4A (Homo sapiens), O75164; also: % is scaled to controls: 0 for no effect and ±100 for the full control effect; nearly all actives have a fitted effect of over 50% in size
HP1b chromo inh: HTS for Inhibitors of HP1-beta Chromodomain Interactions with Methylated Histone Tails. AID 540317, 2011. actives 0.56% (n = 390,000). Potency, µM (titrated, usually from 114 µM), for inactives: at the top dose activity change, negative = inhibition, usual class: inhibitors. AlphaScreen HP1-beta / biotin-H3K9me3 peptide binding; also: nearly all actives have a fitted effect of over 70% in size
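HP1-beta protein (50 nM final) preincubated 30 min at room temperature with biotinylated H3(1-18)K9me3 peptide (50 nM) in PBS pH 7.4, 0.01% Tween-20, then compound added for 30 min. AlphaScreen streptavidin donor/nickel chelate acceptor beads (10 ug/mL final), 30 min dark, luminescence read.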
G9a block: qHTS Assay for Inhibitors of Histone Lysine Methyltransferase G9a; Potency, µM (doses to about 102 µM), for inactives: at the top dose activity, negative = inhibition, usual class: inhibitors; actives 8.8% (n = 350,000); AID 504332, 2011; G9a H3K9 monomethylation, AlphaScreen, 2 h; also: % is scaled to controls: 0 for no effect and ±100 for the full control effect; nearly all actives have a fitted effect of over 75% in size
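Step 1: enzyme (final 20 nM) with compound, 15 min RT. Step 2: substrate peptide 500 nM and SAM 20 uM, 2 h RT. Step 3: anti-H3K9me1 antibody and AlphaScreen beads, 10 min, then plate read.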
BAZ2B block: qHTS Assay for Inhibitors of BAZ2B. Bromodomain adjacent to zinc finger domain protein 2B (Homo sapiens), Q9UIF8. AlphaScreen BAZ2B-H3K14Ac peptide displacement. Potency, µM (titrated, usually from 114 µM), without a hit: at the highest dose activity change, negative = inhibition, actives largely listed as inhibitors. actives 4.4% (n = 360,000); also: % is scaled to controls: 0 for no effect and ±100 for the full control effect; nearly all actives have a fitted effect of over 60% in size
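Protein-peptide AlphaScreen: BAZ2B 50 nM, b-H3K14Ac 50 nM, 1x PBS pH 7.4 + 0.01% Tween-20. Preincubation 30 min RT; cpd 30 min RT (top 110 uM); beads 20 min RT, light-protected.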
GLS inh: qHTS for Inhibitors of Glutaminase (GLS); Potency, µM (doses to about 45.5 µM), without a hit: top-dose activity change, negative = inhibition, hits mostly inhibitors; AID 624170, 2012; GLS enzymatic activity, qHTS titration; actives 0.21% (n = 410,000); also: % is scaled to controls: 0 for no effect and ±100 for the full control effect
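Glutamate formation by hKGA was monitored fluorometrically using coupled glutamate oxidase, HRP and Amplex Red. Substrate was added as 1 mM L-glutamine solution; incubation was 30 min at RT after an initial read.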
* marks the source's active call; other numbers are inactive results; [ ] = another dose, or the depositor's remark. Calls follow the shape of the dose curve; as a rule, active = well fitted curve in the direction sought with a large enough effect; inconclusive = small, poorly fitted or top-dose-only effect, or another doubt; inactive = no such curve, though single readings can be large; an effect the other way counts as inactive or inconclusive. Potency is read from the fitted curve at half-maximal effect.

`CC(=O)C(Sc1nn(C)c(=S)s1)C(=O)Nc1ccccc1` (stereo unspecified) gave JMJD2A Tudor 50.1µM*, HP1b chromo inh inconclusive, G9a block 3.55µM*, BAZ2B block inconclusive and GLS inh -1.1%.
`CCOC(=O)c1ccc(N2CCN(c3ccccc3F)CC2)c(NC(=O)Nc2cccc(OC)c2)c1` gave JMJD2A Tudor -34.9%, HP1b chromo inh -4.1%, G9a block -47.8%[59 µM], BAZ2B block -24.6% and GLS inh 3.0%.
Cc1ccccc1NC(=S)NC(=O)/C=C/c1ccco1 was read as JMJD2A Tudor inconclusive, HP1b chromo inh inconclusive, BAZ2B block 56.2µM* and GLS inh 11.2%.
For O=C1NC(=O)C2(CCCc3c([N+](=O)[O-])cccc32)N1 (stereo unspecified) the results were GLS inh 12.8%.
For Nc1nc(CN2CCN(c3ccccc3F)CC2)nc(N2CCCc3ccccc32)n1 the results were JMJD2A Tudor inconclusive, HP1b chromo inh 2.9%, G9a block inconclusive, BAZ2B block 50.1µM* and GLS inh 1.8%.
`COc1ccccc1NC1=CC(=O)CC(c2ccccc2)C1` (stereo unspecified) gave JMJD2A Tudor -7.3%, HP1b chromo inh 28.8%, G9a block inconclusive, BAZ2B block 2.0% and GLS inh 5.9%.
Cc1cc(C(=O)NC(=S)Nc2ccccc2N2CCOCC2)ccc1[N+](=O)[O-] was read as JMJD2A Tudor inconclusive, HP1b chromo inh inconclusive, G9a block 35.5µM*, BAZ2B block inconclusive and GLS inh 19.2%.
`CCOc1cc(C(c2c(C)[nH][nH]c2=O)c2c(C)[nH][nH]c2=O)cc([N+](=O)[O-])c1O` gave JMJD2A Tudor -24.5%, HP1b chromo inh -14.3%, G9a block 6.5%[0.501 µM], BAZ2B block -34.5% and GLS inh 22.6%.
Screening CCCNC(=O)Nc1cc(OCC)c(N2CCOCC2)cc1OCC returned JMJD2A Tudor -20.9%, HP1b chromo inh 16.0%, G9a block 4.2%[12.7 µM], BAZ2B block 8.4% and GLS inh 24.1%.
`C#C[C@]1(O)CC[C@@H]2[C@H]3CCC4=Cc5oncc5C[C@]4(C)[C@@H]3CC[C@@]21C` gave G9a block 20.8%[21.5 µM].
CC(C)CC(=O)NC(=S)Nc1sc2c(c1C(N)=O)CCC2 was read as JMJD2A Tudor -31.9%, HP1b chromo inh 4.1%, G9a block -41.1%, BAZ2B block -16.5% and GLS inh 2.0%.
For CCC(C(=O)OCC(=O)NCc1ccc2c(c1)OCO2)c1ccccc1 (stereo unspecified) the results were JMJD2A Tudor 9.4%, HP1b chromo inh 41.0% and GLS inh -2.0%.
Screening Cc1ccc(S(=O)(=O)N2CCCC2C(=O)OCc2ccco2)cc1 (stereo unspecified) returned JMJD2A Tudor 56.2µM*, HP1b chromo inh 5.1%, G9a block inconclusive, BAZ2B block 50.1µM* and GLS inh -9.2%.
For COc1ccc(Br)c(C(=O)Nc2cc3c(cc2N2CCOCC2)n(C)c(=O)n3C)c1 the results were JMJD2A Tudor -18.8%, HP1b chromo inh 6.0%, G9a block -43.2%[59 µM], BAZ2B block 79.4µM* and GLS inh 3.3%.
For CCN(CC)CCN1C(=O)C(=O)/C(=C(/O)c2ccc(OC)cc2)C1c1ccco1 (stereo unspecified) the results were JMJD2A Tudor -16.4%, HP1b chromo inh 30.2%, G9a block 39.8µM*, BAZ2B block 3.3% and GLS inh 1.5%.
COc1cc(C(CCN2CCCC2)c2c(OC)cc(OC)c3c2OC(=O)CC3c2ccc(N(C)C)cc2)cc(OC)c1OC (stereo unspecified) was read as JMJD2A Tudor 28.2µM* and HP1b chromo inh inconclusive.
For O=C(Nc1nnc(-c2ccccc2Cl)o1)c1ccco1 the results were JMJD2A Tudor 79.4µM*, HP1b chromo inh 12.5%, G9a block inconclusive, BAZ2B block 79.4µM* and GLS inh -10.7%.
CC(=O)Oc1cccc(/C=c2\sc3nc(-c4ccco4)nn3c2=O)c1 was read as JMJD2A Tudor 50.1µM*, HP1b chromo inh 0.1%, G9a block inconclusive, BAZ2B block -34.7% and GLS inh -13.1%.
`COc1ccc(/C=C2\SC(=S)N(Cc3cccnc3)C2=O)cc1C` gave JMJD2A Tudor inconclusive, HP1b chromo inh -51.5%, G9a block 11.2µM*, BAZ2B block 10µM* and GLS inh 6.1%.
Screening O=C1C(=O)N(C2CCN(C(=O)c3cccc(Cl)c3)CC2)CCN1Cc1ccc(F)cc1 returned JMJD2A Tudor -1.9%, HP1b chromo inh 31.1%, G9a block -5.0%[59 µM], BAZ2B block -0.9% and GLS inh 1.8%.
CC(=O)N1C(=O)/C(=C2\SC(=S)N(c3c(C)n(C)n(-c4ccccc4)c3=O)C2=O)c2ccccc21 was read as JMJD2A Tudor -20.1%, HP1b chromo inh inconclusive, G9a block 3.98µM*, BAZ2B block -34.2% and GLS inh 1.1%.
Screening COc1ccc(-c2noc(-c3nnn(-c4cc(C)ccc4C)c3N)n2)cc1 returned JMJD2A Tudor -16.5%, HP1b chromo inh 16.8%, G9a block 4.7%[59 µM], BAZ2B block -12.6% and GLS inh -0.1%.
Screening O=c1c(O)c(-c2ccccc2)oc2cc(O)cc(O)c12 returned JMJD2A Tudor -29.9%, HP1b chromo inh 34.2% and GLS inh 65.1%.
`COc1ccc(C2c3c(ccc4ccccc34)Oc3ncn4nc(-c5ccco5)nc4c32)cc1OC` (stereo unspecified) gave JMJD2A Tudor -12.8%, HP1b chromo inh 8.7%, G9a block inconclusive, BAZ2B block -31.1% and GLS inh 6.3%.
`C/C=C(/C)C(=O)Nc1cccc(C2=NOC3(C2)C[C@H](C(N)=O)N(C(=O)c2ccc(Cl)cc2)C3)c1` (stereo partly specified) gave JMJD2A Tudor -13.1%, HP1b chromo inh 37.9%, G9a block 2.3%[12.7 µM], BAZ2B block -6.4% and GLS inh -3.3%.
`CCCCOc1ccc(-c2n[nH]c(=S)n2Cc2ccccc2)cc1` gave JMJD2A Tudor -22.4%, HP1b chromo inh 1.8%, G9a block 20µM*, BAZ2B block -0.7% and GLS inh -27.5%.
Screening Cc1occc1-c1nnc(SCC(=O)c2cc3ccccc3oc2=O)o1 returned JMJD2A Tudor -35.8%, HP1b chromo inh -5.0%, G9a block 0.8%[59 µM], BAZ2B block -37.0% and GLS inh 0.7%.
For Cc1ccc(C)c(/C=N/n2cc(-c3ccccc3)[nH]c2=S)c1 the results were JMJD2A Tudor inconclusive, HP1b chromo inh 0.1%, G9a block 3.98µM*, BAZ2B block -38.2% and GLS inh inconclusive.
